The panel holds about 83,000 compounds, 20% with a hit somewhere; the sample as a whole holds those more often.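 Compound tested at a single concentration for 48 hours in 96-well plates; a percent growth value below 10 was scored as active.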 A number with no mark means an inactive call. Calls of active or inactive are those of the source.
The compounds below were run on HL-60(TB) leukemia (assay: NCI-60 one-dose screen, 48 h (100 = growth as untreated, 0 = no growth, -100 = all killed)). Settings: 10 µM unless noted.

Structure (SMILES)	growth
NC(=NCCCC1(c2ccccc2)CCCC1)Nc1ccc(Cl)cc1	77.2%
COc1cc(-c2csc(NC(=O)Nc3cc(Cl)cc(Cl)c3)n2)cc(OC)c1OC	34.9%
O=C(Nc1ccccc1O)c1ccc(CNC(=O)c2sccc2Nc2ccnc(C(F)(F)F)c2)cc1	25.2%
ClCCOCCOc1ccc(C2CCCCC2)cc1	105%
COc1cc([C@@H](CCO)C[C@H](C)c2ccc3ccccc3c2)cc(OC)c1OC	6.14% (active)
Cc1nn(-c2ccccc2)c(-n2ccnc2)c1/C=N/Nc1nc(-c2ccc(Cl)c(Cl)c2)cs1	76.6%
Cc1cc(O)c(C(C)(C)C)cc1Sc1cc(C(C)(C)C)c(O)cc1C	-20.9% (active)
COc1ccccc1CNCCCN1C(=O)c2ccc3c4c(ccc(c24)C1=O)C(=O)N(CCCNCCNCCCN)C3=O	0.848% (active)
Cc1ccccc1NC(=O)Cc1csc2[n+]1C(=O)/C(=C/c1ccc([N+](=O)[O-])cc1)S2	103%
COc1cc(-c2cn(-c3ccc(Cl)c(Cl)c3)c(=O)[nH]2)cc(OC)c1OC	88.1%
COc1cc(Cn2ncc3ccc(NC(=O)c4cc5ccccc5oc4=N)cc32)cc(OC)c1OC	64.8%
CS(=O)(=O)c1ccc(-c2[nH]c3ccc(F)cc3c2/C=N/NC(N)=S)cc1	-50.2% (active)
CC(C)Nc1cc(-c2c[nH]c(C(=O)N[C@H](CO)c3cccc(Cl)c3)c2)c(Cl)cn1	3.3% (active)
COc1ccc(-c2conc2-c2ccccc2)cc1	15.1%
